Experimental data from PubChem BioAssay AID720595 (Broad Institute, 2013).
Measured potencies and affinities stand elsewhere. The source made the active and inactive calls.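 The calls were made as follows: active = every repeat test gives a fitted half-maximal cytotoxic concentration no higher than twice the top valid dose; inconclusive = repeats disagree, or a flat partial loss or poor fit; inactive = the rest, including signal rising instead.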

Assay: ATP-based viability loss in HEK293T cells – cell-based, CellTiter-Glo luminescence, dry powder, set 2, cytotoxicity control, dose response (AID 720595)
Settings: 72 h; series mostly up to 26 µM; activity change, negative = cytotoxicity: at the top concentration

| SMILES | activity change, negative = cytotoxicity | outcome |
| --- | --- | --- |
| Cc1nnc(NC(=O)c2ccc(S(=O)(=O)N3CCCCC3)cc2)o1 | 3.22% (inactive) | – |
| CC1CC(C)CN(S(=O)(=O)c2ccc(C(=O)Nc3nnc(C4=COCCO4)o3)cc2)C1 (centres undefined) | 10.9% (inactive) | – |
| Cc1ccc(C(=O)Nc2nc(-c3ccccn3)cs2)cc1S(=O)(=O)N1CCOCC1 | 3.37% (inactive) | – |
| O=C(CSc1ccc(-c2ccccn2)nn1)Nc1nccs1 | -2.19% (inactive) | – |
| CC1CCN(S(=O)(=O)c2ccc(C(=O)Nc3nnc(-c4ccno4)o3)cc2)CC1 | 8.24% (inactive) | – |
| O=C(Nc1nc(-c2ccncc2)cs1)c1ccco1 | 5.54% (inactive) | – |
| CC1CCN(S(=O)(=O)c2ccc(C(=O)Nc3nnc(-c4ccccn4)o3)cc2)CC1 | 0.61% (inactive) | – |
| Cc1cccc(NC(=O)CSc2ccc(-c3ccccn3)nn2)c1C | -22% (inactive) | – |
| Nc1nc(-c2ccccn2)nc(N)c1Cc1ccc(Cl)cc1Cl | -26.5% (inactive) | – |
| CC1CCN(S(=O)(=O)c2ccc(C(=O)Nc3nnc(-c4cccs4)o3)cc2)CC1 | -32.3% (inactive) | – |
| O=C(Nc1nc(-c2ccncc2)cs1)c1cccc(S(=O)(=O)N2CCOCC2)c1 | -2.67% (inactive) | – |
| O=C(CSc1ccc(-c2ccccn2)nn1)NC1CCCCC1 | -7.59% (inactive) | – |
| COC(=O)c1ccc(NC(=O)CSc2ccc(-c3ccccn3)nn2)cc1 | -7.07% (inactive) | – |
| c1ccc(-c2nc(-c3ccncc3)n[nH]2)nc1 | – | inactive |
| CC(C)Cc1nnc(NC(=O)c2cccc(S(=O)(=O)N3CCOCC3)c2)s1 | -10.6% (inactive) | – |
| O=C(CSc1ccc(-c2ccccn2)nn1)N1CCCC1 | 6.61% (inactive) | – |
| O=C(Nc1nnc(C2=COCCO2)o1)c1ccc(S(=O)(=O)N2CCCCC2)cc1 | -13.1% (inactive) | – |
| Cc1ccc(C(=O)Nc2nc(-c3ccccc3)cs2)o1 | -2.19% (inactive) | – |
| Cc1c(C(=O)N(C)C)sc2nc(-c3ccccn3)[nH]c(=O)c12 | -16.1% (inactive) | – |
| Cc1ccc(S(=O)(=O)CCc2nnc(NC(=O)c3ccccc3)s2)cc1 | 3.04% (inactive) | – |
| O=C(Nc1nc(-c2ccccn2)cs1)c1ccc(S(=O)(=O)N2CCOCC2)cc1 | 13.6% (inactive) | – |
| COc1ccc(-c2nnc(NC(=O)c3ccc(S(=O)(=O)N4CCC(C)CC4)cc3)o2)cc1 | 0.53% (inactive) | – |
| CC1CCN(S(=O)(=O)c2ccc(C(=O)Nc3nnc(C4CC4)o3)cc2)CC1 | -30.8% (inactive) | – |
| FC(F)(F)c1cc(-c2nn[nH]n2)cc(C(F)(F)F)c1 | 16.9% (inactive) | – |
